# From article PMC4336329 (PLoS ONE, 2015)
# Among all 310,000 compounds or so, about 14,000 (4.5%) showed an effect of 50% or more. Effects have a minus sign here. Only a selection was taken, and strong results are over-represented in it overall. Where a SMILES comes first, the peptide text is derived from it. [ ]: non-standard residue; d: D form. The star is where a group is joined. ξ: configuration not given here. Cbz = O=C(OCc1ccccc1)*; ξV = CC(C)C(N)C(=O)O
# Target: human ether-à-go-go-related gene (hERG) potassium channel (human, UniProt Q12809)
# Assay: primary screen, population patch clamp on CHO cells stably expressing hERG; higher = less effect of the substance
# 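Note: peak tail current of the secondary pulse compared with the same well before compound.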
# Chain of human ether-à-go-go-related gene (hERG) potassium channel (Q12809 whole entry, looked up): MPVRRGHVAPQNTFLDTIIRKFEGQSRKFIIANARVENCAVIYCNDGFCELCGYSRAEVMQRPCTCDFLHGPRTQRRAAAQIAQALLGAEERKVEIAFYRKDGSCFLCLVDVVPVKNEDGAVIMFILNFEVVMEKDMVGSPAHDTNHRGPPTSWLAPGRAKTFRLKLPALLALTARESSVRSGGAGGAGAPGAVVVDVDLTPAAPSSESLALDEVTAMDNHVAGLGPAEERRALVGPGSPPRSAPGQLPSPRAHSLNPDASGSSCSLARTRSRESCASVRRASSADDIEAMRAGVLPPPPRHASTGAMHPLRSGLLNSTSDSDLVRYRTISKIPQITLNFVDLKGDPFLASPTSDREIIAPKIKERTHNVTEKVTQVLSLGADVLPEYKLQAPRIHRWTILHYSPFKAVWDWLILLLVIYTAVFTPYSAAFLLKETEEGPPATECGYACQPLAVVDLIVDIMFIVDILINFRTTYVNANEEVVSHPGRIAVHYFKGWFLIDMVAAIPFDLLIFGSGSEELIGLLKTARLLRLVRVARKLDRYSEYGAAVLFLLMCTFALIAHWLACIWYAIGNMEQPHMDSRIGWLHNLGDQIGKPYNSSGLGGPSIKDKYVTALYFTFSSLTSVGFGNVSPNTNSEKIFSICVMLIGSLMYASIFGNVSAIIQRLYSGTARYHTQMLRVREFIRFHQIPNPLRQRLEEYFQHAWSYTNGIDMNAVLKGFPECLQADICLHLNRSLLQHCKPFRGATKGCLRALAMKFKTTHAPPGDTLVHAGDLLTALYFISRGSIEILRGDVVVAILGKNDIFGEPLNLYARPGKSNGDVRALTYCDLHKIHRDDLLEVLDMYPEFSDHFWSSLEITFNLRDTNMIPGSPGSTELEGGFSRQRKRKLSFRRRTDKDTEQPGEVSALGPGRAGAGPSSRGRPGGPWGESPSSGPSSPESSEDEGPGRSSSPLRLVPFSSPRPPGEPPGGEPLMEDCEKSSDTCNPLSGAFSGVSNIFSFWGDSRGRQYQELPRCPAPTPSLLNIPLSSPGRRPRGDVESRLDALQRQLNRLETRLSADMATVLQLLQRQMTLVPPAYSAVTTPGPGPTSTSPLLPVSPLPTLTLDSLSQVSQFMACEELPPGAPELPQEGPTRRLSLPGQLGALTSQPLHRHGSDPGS
row,Structure (SMILES),"hERG current change (%, negative = inhibition) at 10uM [%]"
1,Cc1cccc(N(Cc2ccccc2)C(=O)c2ccc(C)c(S(=O)(=O)N3CCOCC3)c2)c1,-17.6
2,Cc1ccc(C2=Nc3cccnc3C(c3ccccc3)=NN2)cc1,0.802
3,O=C(CSc1nc2ccccc2c(=O)n1CCCN1CCOCC1)c1c[nH]c2ccccc12,-54
4,Cc1oc(-c2ccc(Cl)cc2)nc1CS(=O)CC(=O)NCCCN1CC(C)CC(C)C1 (stereo not shown),-65.5
5,COc1ccc(S(=O)(=O)c2c(O)c3ccc(C(=O)Nc4ccccc4F)cc3[nH]c2=O)cc1,-0.579
6,O=C(c1ccc(F)c(S(=O)(=O)N2CCOCC2)c1)N(CCc1ccccc1)Cc1ccccc1,-68.3
7,O=[N+]([O-])c1ccc(SCCc2ccccn2)cc1,-44.3
8,CCOc1ccc(Nc2ccc3nonc3c2[N+](=O)[O-])cc1,10.6
9,CN(C)CCn1c2c(c(SCC(=O)Nc3cccc(C(F)(F)F)c3)nc1=O)CCCC2,-68.8
10,O=C(C1=C[C@@H](c2csc3ccccc23)C[C@@H](OCc2ccc(CO)cc2)O1)N1CCN(Cc2ccc3c(c2)OCO3)CC1,1.69
11,CCCN1C2CCCC1CC(NC(=S)Nc1cccc(C)c1)C2 (stereo not shown),-44.5
12,OCC1CCCN(c2ncnc3scc(-c4ccccc4)c23)C1 (stereo not shown),3.73
13,O/C(=C\c1ccc2ccccc2n1)c1ccc(O)cc1O,4.33
14,CCN(Cc1ccccc1)C(=O)CN1C(=O)c2ccccc2S1(=O)=O,-3.97
15,COc1cccc(C2c3[nH]c4ccccc4c3C[C@H]3C(=O)N(c4ccccc4C(=O)NCCCN4CCOCC4)C(=O)N23)c1 (stereo partly shown),-19.9
16,COc1ccc(Cl)cc1NC(=O)Nc1cc(C)on1,0.43
17,Cn1c(=NC(=O)C2CC2)sc2cc(F)cc(F)c21,-12.3
18,CCOC(=O)c1c[nH]c2ccc3ccccc3c2c1=O,13
19,O=C(NCC1CCCO1)c1ccc2c(=O)n(CC3CCCO3)c(SCC(=O)N3CCCC3)nc2c1 (stereo not shown),3.95
20,CC1CCN(c2nc(CN3CCCCC3)nc3scc(-c4ccccc4)c23)CC1,-75.5
21,O=C1NC2(CCc3ccccc32)C(=O)N1CCOc1ccc(Cl)cc1 (stereo not shown),-29.8
22,COC(=O)CNC(=O)C(NC(=O)OCc1ccccc1)C(C)C (stereo not shown) (Cbz-[ξV]-Gly-OMe),16.1

row,Structure (SMILES),"hERG current change (%, negative = inhibition) at 10uM [%]"
1,COc1ccc(C(CNc2ncnc3sc(C)c(C)c23)N(C)C)cc1 (stereo not shown),-56.4
2,CCOC(=O)c1cc2c(=O)n3ccccc3nc2n(CC2CCCO2)c1=NC(C)=O (stereo not shown),-1.13
3,O=C(/C=C/c1ccc(F)cc1)NC(=S)N1C[C@H]2C[C@H](C1)c1cccc(=O)n1C2,-22.9
4,CCn1nc(C)c(CNC(=O)C2CCC(=O)N(CCc3ccc(Cl)cc3)C2)c1C (stereo not shown),-21.6
5,CCCCC(=O)NC(c1ccccc1Cl)c1ccc2cccnc2c1O (stereo not shown),15.2
6,O=c1c2c(-c3ccc([N+](=O)[O-])cc3)csc2nc2n1CCC2,-77.6
7,CC(=O)Nc1ccc(/C=N/NC(=S)NC(C)C)cc1,21.3
8,O=C(c1ccco1)N1CCCN(Cc2nc(-c3ccc4c(c3)OCO4)no2)CC1,-46.1
9,COc1cc(OC)c(NC2=NCCCCC2)cc1Cl,-0.664
10,COC(=O)c1cnn(-c2ccc(Cl)cc2)c1/C=N/NC(N)=S,7.44
11,Cc1ccc(S(=O)(=O)N2CCN(C(=O)CCC(=O)NCc3ccc(F)cc3)CC2)cc1,-24
12,C[n+]1c2n(c3ccccc31)N=C(c1ccc(Br)cc1)CS2.[Br-],-69.5
13,CCNC(=O)N1CCN(CCCC(c2ccc(F)cc2)c2ccc(F)cc2)CC1.Cl,-82.3
14,O=C(C1=C[C@@H](C2CCCCC2)C[C@@H](OCc2ccc(CO)cc2)O1)N1CCN(Cc2ccccc2)CC1,-25.4
15,COc1ccc(Nc2nc(N3CCCC3)c3ccccc3n2)cc1.Cl,-70
16,Cc1ncc(CO)c(/C=N/Nc2cccc(Cl)n2)c1O.Cl,8.89
17,CCC(C)C(NC(=O)C1CCC(C)CC1)C(=O)Nc1ccc(OC)cc1OC (stereo not shown),-4.26
18,CCCCN(Cc1ccco1)S(=O)(=O)c1ccc(-c2ccc(=O)[nH]n2)s1,-27.7
19,Cc1ccc(C2(c3ccccc3)NC(=O)N(CC(=O)NCc3ccco3)C2=O)cc1C (stereo not shown),-50.4
20,O=C(NN=C(c1ccccc1)c1ccccc1)C(CCl)C1CCCCC1 (stereo not shown),-2.74
21,Cc1ccc(NC(=O)C2CCCN2C(=O)c2cccs2)cc1C (stereo not shown),-25.5
22,O=C(C1=C[C@H](C2CC2)C[C@H](OCc2ccc(CO)cc2)O1)N1CCN(Cc2ccc3c(c2)OCO3)CC1,-57.8

row,Structure (SMILES),"hERG current change (%, negative = inhibition) at 10uM [%]"
1,CCN(CCNC(=O)C1CCN(S(C)(=O)=O)CC1)c1ccccc1,-1.8
2,COc1ccc(C(=O)C2CCCN(Cc3cn(C)nc3-c3ccccc3)C2)cc1F (stereo not shown),-72.4
3,COc1ccc(CC(=O)NCc2ccc(F)cc2)cc1S(=O)(=O)N1CCOCC1,-8.29
4,COC(=O)c1cn(NC(=O)Cc2cccc(OC)c2)c(=O)c2ccccc12,12
5,COc1ccc(/C(N)=N/OC(=O)c2ccc(OC)c([N+](=O)[O-])c2)cc1OC,-65
6,O=C(CSc1ccc(F)cc1)N1CCC(c2nc3ccccc3s2)CC1,-67.1
7,O=C(NCc1ccco1)c1cc(-c2ccccc2)nc2ccccc12,-16.5
8,CCCCN(C)CCNC(=O)c1cc2cc3ccc(OC)cc3nc2o1,-43
9,Clc1ccc(OCCCCN2CCCCC2)cc1.O=C(O)C(=O)O,-65.5
10,O=C(Nc1ccc2c(c1)CCC2)c1cccs1,24.7
11,C#CCNC(=O)C1=C[C@@H](c2coc3ccccc3c2=O)C[C@@H](OCCCCO)O1,1.71
12,CC(C)CN(C(=O)CSc1nn(-c2ccc(Cl)cc2)c(=S)s1)C1CCS(=O)(=O)C1 (stereo not shown),-20.1
13,COCCNC(=S)N1CCN(c2cccc(C(F)(F)F)c2)CC1,-12.2
14,CCOC(=O)C1(CCCc2ccccc2)CCN(C(=O)C2CCCO2)CC1 (stereo not shown),-25.7
15,CCOc1ccc(OCC)c(S(=O)(=O)N2CCCCC2C)c1 (stereo not shown),-52.2
16,O=C(N[C@@H]1C[C@H]2CC[C@@H]1C2)c1ccco1,4.88
17,OC(CN1CCN(Cc2ccccc2)CC1)Cn1c2ccccc2c2ccccc21 (stereo not shown),-67.7
18,O=C(CN1C(=O)C2(OCCO2)c2ccccc21)c1ccc(F)cc1,2.09
19,C[n+]1ccccc1/C=C/c1cc(Br)ccc1O.[I-],14.7
20,COc1ccc(S(=O)(=O)NCC(c2ccc(C)cc2)N2CCN(C)CC2)cc1 (stereo not shown),-51.9
21,NC(=O)C1CCN(C(=O)COc2ccc3c(c2)oc(=O)c2ccccc23)CC1,3.62
22,Cc1nc(SCC(=O)c2c(N)n(C3CC3)c(=O)[nH]c2=O)[nH]c(=O)c1CCO,17

row,Structure (SMILES),"hERG current change (%, negative = inhibition) at 10uM [%]"
1,Cc1nn(C(C)C(=O)NCc2ccccc2F)c(=O)c2nn(-c3ccccc3)c(C)c12 (stereo not shown),13.8
2,Cc1c(CCC(=O)O)c(=O)oc2cc3occ(-c4ccc(Cl)cc4)c3cc12,21.7
3,COc1cccc(CNC(=O)c2nnn(CC(=O)Nc3ccc(Br)cc3)c2N)c1,17.5
4,Cl.O=C(/C=C/c1ccccc1)Nc1ccc(N2CCCCC2)cc1,5.7
5,CC(=O)c1ccc(N2CCN(CC(=O)N(C3CC3)C3CCS(=O)(=O)C3)CC2)c(F)c1 (stereo not shown),-12
6,CC(C)(C)OC(=O)NCCCC[C@H](NC(=O)c1nc[nH]c1C(=O)NC(c1ccccc1)c1ccccc1)C(=O)OC(C)(C)C,8.48
7,CC1=CC(C)C2(COC(=O)Nc3ccccc3)COC(C)C1C2C (stereo not shown),-3.03
8,Cc1ccc(SCC(=O)Nc2ccc(N3CCN(c4ccccc4)CC3)c(F)c2)cc1,10.3
9,O=c1cnn(-c2ccccc2)c(-c2ccccc2)c1,3.33
10,O=C(OCN1C(=O)c2ccccc2C1=O)c1cccc(S(=O)(=O)N2CCOCC2)c1,-3.06
11,COC(=O)c1cc(OC)c(OC)cc1NC(=O)c1cc(C(C)(C)C)oc1C,5.71
12,COc1cc(C(=O)NCC(c2ccco2)N2CCCC2)ccc1OCc1c(C)noc1C (stereo not shown),-21.1
13,CCOC(=O)N1CCN(C(=O)c2ccc(OC)cc2)CC1,19.8
14,CCCOc1cccc(C2C(C(=O)c3cc4ccccc4o3)=C(O)C(=O)N2c2cc(C)on2)c1 (stereo not shown),-7.72
15,Cc1ccc(-c2nc(CS(=O)CC(=O)NCCCN3CC(C)CC(C)C3)c(C)o2)cc1 (stereo not shown),-19.9
16,Cc1cc(=O)oc2c3c(cc(OCC(=O)NCCCn4ccnc4)c12)OC(C)(C)CC3,-32.1
17,Cc1cccc(C)c1-n1c(C)cc(/C=N/NC(N)=S)c1C,15.6
18,O=C1NC(c2ccc3c(c2)OCO3)Nc2ccccc21 (stereo not shown),10.5
19,O=C(Nc1ccc(CN2CCOCC2)cc1)c1cc(Cl)ccc1Cl,0.807
20,CCCN1CCN(C(=O)c2cccc3c2C(=O)N(CCOC)C3)CC1,13
21,O=C(CN1CCN(S(=O)(=O)c2ccccc2C(F)(F)F)CC1)NCc1cccs1,-68.1
22,CNCCCc1[nH]nc(N)c1C#N,4.22
